{"source": "PubChem BioAssay AID1209", "about": "(Sanford-Burnham Center for Chemical Genomics, 2008)", "note": "Among all 190,000 compounds or so, about 810 (0.43%) were called active. Cut-off read from the data, not from the text of the source: active = inhibition above about 50%; inactive = the rest. This excerpt belongs to a sample that is enriched for actives.", "data": [{"target": "Mannose-6-phosphate isomerase (Homo sapiens) (UniProt P34949)", "sequence (P34949 whole entry, looked up)": "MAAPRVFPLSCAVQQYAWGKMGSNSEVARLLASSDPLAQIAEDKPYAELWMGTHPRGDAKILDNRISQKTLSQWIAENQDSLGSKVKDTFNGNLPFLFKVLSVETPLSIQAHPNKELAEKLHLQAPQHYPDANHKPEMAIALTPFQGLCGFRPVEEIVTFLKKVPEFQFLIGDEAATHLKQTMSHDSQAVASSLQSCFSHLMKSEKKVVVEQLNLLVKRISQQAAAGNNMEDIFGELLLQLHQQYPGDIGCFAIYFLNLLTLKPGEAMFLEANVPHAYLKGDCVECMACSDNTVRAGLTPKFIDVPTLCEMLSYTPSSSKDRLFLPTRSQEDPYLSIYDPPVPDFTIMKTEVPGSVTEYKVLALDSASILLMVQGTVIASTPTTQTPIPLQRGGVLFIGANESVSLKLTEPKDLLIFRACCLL", "experiment": "inhibitors of human PMI, primary screen, biochemical, fluorescence intensity, coupled assay (AID 1209);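 note: plate controls were DMSO vehicle for no effect and wells lacking substrate for full effect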", "details": "purified PMI enzyme, at 20 µM, hits give high values", "values": [{"smiles": "COc1ccc(-c2csc(NC(=O)Cc3cccc4ccccc34)c2C(=O)O)cc1", "inhibition": "-0.1% (inactive)"}, {"smiles": "NC(=S)N/N=C/c1cc([N+](=O)[O-])ccc1Cl", "inhibition": "-2.2% (inactive)"}, {"smiles": "CC(C)(C)C1=CC(=O)C(=O)C(C(C)(C)C)=C1", "inhibition": "61.2% (active)"}, {"smiles": "CCC(c1nnnn1Cc1cccs1)N1CCN(C2CCCC2)CC1", "note": "(stereo not given)", "inhibition": "0% (inactive)"}, {"smiles": "Cc1nn(-c2cc(N3CCCCC3)ccc2N)c(=O)c2ccccc12", "inhibition": "25.5% (inactive)"}, {"smiles": "Cc1sc(NC(=S)NC(=O)c2ccco2)c(C#N)c1C", "inhibition": "4.5% (inactive)"}, {"smiles": "COc1ccc(-c2nc(N)n[nH]2)cc1OC", "inhibition": "2.2% (inactive)"}, {"smiles": "Cc1cc([N+](=O)[O-])nn1CCCC(=O)Nc1sc2c(c1C(N)=O)CCC(C)C2", "note": "(stereo not given)", "inhibition": "9.5% (inactive)"}, {"smiles": "COC(=O)c1cccc(NC(N)=S)c1", "inhibition": "-7.9% (inactive)"}, {"smiles": "CCOC(=O)N/C(N)=N/c1nc2ccccc2s1", "inhibition": "3.7% (inactive)"}, {"smiles": "Cc1ccc(-n2c(=S)[nH]c3sc4c(c3c2=O)CCC4)cc1", "inhibition": "2.3% (inactive)"}, {"smiles": "COC(=O)c1cccc(-n2cnnn2)c1", "inhibition": "-6.9% (inactive)"}, {"smiles": "CCc1ccc2nc(NC(=O)Cn3cnc4ccccc4c3=O)sc2c1", "inhibition": "-4% (inactive)"}, {"smiles": "COc1ccc(N2CCN(C(=O)c3cccn4c(=O)c5ccccc5nc34)CC2)cc1", "inhibition": "-5.8% (inactive)"}, {"smiles": "O=C(CCN1CCOCC1)c1ccc(Br)cc1", "inhibition": "60.4% (active)"}, {"smiles": "C=CCn1c(C)cc(C(=O)Cn2nc(C(=O)O)c3ccccc3c2=O)c1C", "inhibition": "0.5% (inactive)"}, {"smiles": "CCOc1ccc(C2CC(c3cccc(C)c3)n3ncnc3N2)cc1", "note": "(stereo not given)", "inhibition": "2.6% (inactive)"}, {"smiles": "Cc1ccccc1-c1cc(C(=O)Nc2sc(C(=O)OC(C)C)c(C)c2C#N)c2ccccc2n1", "inhibition": "61.2% (active)"}, {"smiles": "COc1cc(C(=S)N2CCCC2)cc(Cl)c1O", "inhibition": "4.8% (inactive)"}, {"smiles": "CC(C)[C@H]1CN=C2N(CCNC(=O)CCC3CCCCC3)[C@H](Cc3ccc(O)cc3)CN21", "inhibition": "65.2% (active)"}, {"smiles": "CN(C)c1ccc(C(=O)OCc2ccccc2)cc1", "inhibition": "16% (inactive)"}, {"smiles": "COC(=O)c1c(NC(=O)c2ccco2)sc(C)c1C", "inhibition": "5% (inactive)"}, {"smiles": "CCOP(=O)(OCC)C(Nc1ccc(C)cc1)c1ccco1", "note": "(stereo not given)", "inhibition": "-14.5% (inactive)"}, {"smiles": "CC(C)(C)c1nn(-c2ccccc2)c2nc(Cl)c(C=O)cc12", "inhibition": "-1.5% (inactive)"}, {"smiles": "CCN(CC)CCNC(=S)Nc1ccc(F)cc1", "inhibition": "-2.1% (inactive)"}, {"smiles": "COc1ccc(OC)c(C(=O)COC(=O)c2cc(C)oc2C)c1", "inhibition": "-24.4% (inactive)"}, {"smiles": "O=C(N/N=C/c1ccccc1)c1[nH]c2ccc(Br)cc2c1-c1ccccc1", "inhibition": "15.4% (inactive)"}, {"smiles": "O=[N+]([O-])c1nn(-c2ccc3c(c2)OCCO3)n(O)c1=NC1CCCCCC1", "inhibition": "12.3% (inactive)"}, {"smiles": "Cc1ccc2nc(SCC(=O)N3CCOCC3)[nH]c2c1", "inhibition": "-2.9% (inactive)"}, {"smiles": "CCCc1cc(=O)[nH]c(SCc2ccccc2)n1", "inhibition": "13.6% (inactive)"}, {"smiles": "Cc1cc(NC(=O)c2cc(-c3ccccc3)on2)n(-c2ccccc2)n1", "inhibition": "0.3% (inactive)"}, {"smiles": "Clc1ccc(/C=N/Nc2ccccn2)cc1", "inhibition": "-8.3% (inactive)"}, {"smiles": "O=C1NC(=O)C(Nc2cccc3ccccc23)S1", "note": "(stereo not given)", "inhibition": "-0.5% (inactive)"}, {"smiles": "COCCN=c1scc(-c2cccs2)n1/N=C(\\C)c1ccco1", "inhibition": "-16.8% (inactive)"}, {"smiles": "Cc1ccc2c(c1)cc(CN(Cc1ccc3c(c1)OCO3)S(=O)(=O)c1ccccc1)c1nnnn12", "inhibition": "12.1% (inactive)"}, {"smiles": "Oc1c(C(c2cccs2)N2CCN(c3ccccc3)CC2)ccc2cccnc12", "note": "(stereo not given)", "inhibition": "58.8% (active)"}, {"smiles": "C=CCSc1nc2sc3c(c2c(=O)n1CC)CCc1ccccc1-3", "inhibition": "71.8% (active)"}, {"smiles": "CCCC(=O)NCCCc1nc2ccccc2n1C(C)C", "inhibition": "2.7% (inactive)"}, {"smiles": "O=C1CN(CC(=O)Nc2ccc(SC(F)F)cc2)CCN1", "inhibition": "2.5% (inactive)"}, {"smiles": "CC1=C(C)/C(=N\\OC(=O)/C=C/c2ccccc2)C=CC1=O", "inhibition": "7.2% (inactive)"}, {"smiles": "O=[N+]([O-])C1=CC=C2C(=NC3(CCCCC3)N2O)C1=NC1CCCCC1", "inhibition": "87.5% (active)"}, {"smiles": "CCS(=O)(=O)c1ccc2oc(Nc3ccc(C(C)(C)C)cc3)nc2c1", "inhibition": "15.9% (inactive)"}, {"smiles": "O=C(Oc1ccc(C(=S)N2CCOCC2)cc1)c1ccccc1", "inhibition": "3.3% (inactive)"}, {"smiles": "COc1ccc(-n2c(=S)[nH]c3c(sc(=S)n3-c3ccccc3)c2=O)c(OC)c1", "inhibition": "62.6% (active)"}, {"smiles": "CCCCNc1cc(NC(C)=O)cc2cc(OC)c(OC)cc12", "inhibition": "53.3% (active)"}, {"smiles": "Clc1cccc(Cl)c1NC1=NCCN1", "inhibition": "-30.9% (inactive)"}, {"smiles": "CCN1C(=O)C2(C(C#N)=C(N)Oc3cc(C)oc(=O)c32)c2ccccc21", "note": "(stereo not given)", "inhibition": "5.6% (inactive)"}, {"smiles": "O=C(/N=C1\\NC(=O)C(F)(C(F)(F)F)S1)NC1CCCCC1", "note": "(stereo not given)", "inhibition": "74.7% (active)"}, {"smiles": "OCCN1CCN(C(c2cccs2)c2ccc3cccnc3c2O)CC1", "note": "(stereo not given)", "inhibition": "50.8% (active)"}, {"smiles": "Cc1ccc(C(c2nnnn2C(C)(C)C)N2CCC(C)CC2)cc1", "note": "(stereo not given)", "inhibition": "-7.6% (inactive)"}, {"smiles": "CC(C)(Cc1ccc(O)cc1)NC(=O)CC(=O)N=Nc1c(O)[nH]c2cc(Br)ccc12", "inhibition": "51.6% (active)"}, {"smiles": "COC(=O)c1ccc(-c2nc(-c3ccc(Br)o3)no2)cc1", "inhibition": "10.6% (inactive)"}, {"smiles": "COc1ccccc1NS(=O)(=O)c1cc(NC(=O)Nc2cccc(C)c2)ccc1N1CCCCC1", "inhibition": "0.3% (inactive)"}, {"smiles": "O=C(Cc1ccc(Cl)cc1)Nc1cccc(S(=O)(=O)Nc2ccccc2F)c1", "inhibition": "23.4% (inactive)"}, {"smiles": "CC(C)(C)c1cc(CCC(=O)NN)cc(C(C)(C)C)c1O", "inhibition": "-6.6% (inactive)"}, {"smiles": "Cc1cnn(C(=O)c2oc3ccccc3c2C)c1", "inhibition": "-1.3% (inactive)"}, {"smiles": "CCc1ccccc1NC1c2ccccc2C(=O)N1c1cc(C)ccn1", "note": "(stereo not given)", "inhibition": "-2.8% (inactive)"}, {"smiles": "COc1ccc(NC(=O)CCCn2c(=O)c3sccc3n(Cc3ccccc3C)c2=O)cc1", "inhibition": "6.6% (inactive)"}, {"smiles": "O=C(NCc1ccc(F)cc1)C(c1cccs1)N(C(=O)c1csnn1)C1CC1", "note": "(stereo not given)", "inhibition": "0.7% (inactive)"}, {"smiles": "Nc1ncnc2nc(SCc3ccccc3)[nH]c12", "inhibition": "9.5% (inactive)"}, {"smiles": "CCC(=O)NC(=S)Nc1ccc(NC(=O)COc2ccc(Cl)c(C)c2)cc1", "inhibition": "62.3% (active)"}, {"smiles": "COc1cc2c(C#N)c(N3CCOCC3)nc(N)c2c(N)n1", "inhibition": "28.9% (inactive)"}, {"smiles": "CC(C)(C)N=C1C([N+](=O)[O-])=CC=C2C1=NC1(CCCCC1)N2O", "inhibition": "76.2% (active)"}, {"smiles": "CCN=c1scc(-c2ccco2)n1/N=C/c1ccc(OC)c(O)c1", "inhibition": "-0.4% (inactive)"}, {"smiles": "Cc1cc(C)nc(/N=c2/ssnc2Cl)c1", "inhibition": "60.1% (active)"}]}]}
